Screen size: about 5,500 compounds; about 2,000 (36%) were called active. Roughly 18% stayed inconclusive and do not appear here. Cut-off read from the data, not from the text of the source: active = normalized growth mostly below about 0.91 (no sharp cut-off); inconclusive = no clear call, values can overlap the other calls; inactive = mostly above about 0.92. The list shows a part of the results.
Experiment: chemical genetic growth profiling, strain panel (AID 1159580);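 note: tested at 20 µM; growth read once vehicle control cultures reached saturation at 30 °C; 1 = growth at the plate median or of vehicle wells; lower values mean less growth of the strain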
Conditions: growth OD

Measured: normalized growth

COc1cc([C@H]2Oc3cc([C@H]4Oc5cc(O)cc(O)c5C(=O)[C@@H]4O)ccc3O[C@@H]2CO)ccc1O
inactive: S. cerevisiae deletion strains, locus YJR075W, strain HOC1, active compounds read low 0.999 | S. cerevisiae deletion strains, locus YKL009W, strain mrt4, active compounds read low 0.984 | S. cerevisiae deletion strains, locus YKL068W, active compounds read low 0.981 | S. cerevisiae deletion strains, locus YKL085W, strain MDH1 (second series), active compounds read low 1.02 | S. cerevisiae deletion strains, locus YKL085W, strain MDH1, active compounds read low 1.02 | S. cerevisiae deletion strains, locus YKL160W, strain elf1, active compounds read low 1.01 | S. cerevisiae deletion strains, locus YKL190W, strain CNB1, active compounds read low 0.989 | S. cerevisiae deletion strains, locus YKR001C, strain vps1, active compounds read low 0.961 | S. cerevisiae deletion strains, locus YKR026C, strain gcn3, active compounds read low 1.01 | S. cerevisiae deletion strains, locus YKR091W, strain srl3, active compounds read low 1.01 | S. cerevisiae deletion strains, locus YLL001W, strain dnm1, active compounds read low 1.01 | S. cerevisiae deletion strains, locus YLL026W, active compounds read low 1.01 | S. cerevisiae deletion strains, locus YLL041C, strain sdh2, active compounds read low 1.01 | S. cerevisiae deletion strains, locus YLR027C, strain aat2, active compounds read low 1.02 | S. cerevisiae deletion strains, locus YLR039C, strain RIC1, active compounds read low 0.945 | S. cerevisiae deletion strains, locus YLR058C, strain SHM2, active compounds read low 0.998 | S. cerevisiae deletion strains, locus YLR102C, strain apc9, active compounds read low 0.979 | S. cerevisiae deletion strains, locus YLR113W, strain HOG1, active compounds read low 0.986 | S. cerevisiae deletion strains, locus YLR221C, strain rsa3, active compounds read low 0.988 | S. cerevisiae deletion strains, locus YLR258W, strain gsy2, active compounds read low 1 | S. cerevisiae deletion strains, locus YLR262C, strain YPT6 (second series), active compounds read low 1.03 | S. cerevisiae deletion strains, locus YLR262C, strain YPT6, active compounds read low 0.953 | S. cerevisiae deletion strains, locus YLR268W, strain sec22, active compounds read low 0.965 | S. cerevisiae deletion strains, locus YLR320W, strain mms22, active compounds read low 0.991 | S. cerevisiae deletion strains, locus YLR330W, strain CHS5, active compounds read low 1 | S. cerevisiae deletion strains, locus YLR342W, strain FKS1 (second series), active compounds read low 1.01 | S. cerevisiae deletion strains, locus YLR342W, strain FKS1, active compounds read low 1.01 | S. cerevisiae deletion strains, locus YLR357W, strain rsc2, active compounds read low 1.03 | S. cerevisiae deletion strains, locus YLR370C, strain arc18, active compounds read low 1 | S. cerevisiae deletion strains, locus YLR371W, strain rom2, active compounds read low 0.971 | S. cerevisiae deletion strains, locus YLR384C, strain iki3, active compounds read low 1.02 | S. cerevisiae deletion strains, locus YLR418C, strain cdc73, active compounds read low 0.978 | S. cerevisiae deletion strains, locus YML016C, strain PPZ1, active compounds read low 1.01 | S. cerevisiae deletion strains, locus YML032C, strain rad52, active compounds read low 0.945 | S. cerevisiae deletion strains, locus YML120C, strain ndi1, active compounds read low 1.01 | S. cerevisiae deletion strains, locus YML124C, strain tub3, active compounds read low 0.986 | S. cerevisiae deletion strains, locus YMR058W, strain fet3, active compounds read low 0.998 | S. cerevisiae deletion strains, locus YMR078C, strain ctf18, active compounds read low 0.979 | S. cerevisiae deletion strains, locus YMR125W, strain sto1, active compounds read low 1.03 | S. cerevisiae deletion strains, locus YMR129W, active compounds read low 1.01 | S. cerevisiae deletion strains, locus YMR205C, strain PFK2, active compounds read low 1.01 | S. cerevisiae deletion strains, locus YMR223W, strain ubp8, active compounds read low 0.958 | S. cerevisiae deletion strains, locus YMR231W, strain pep5, active compounds read low 1.01 | S. cerevisiae deletion strains, locus YMR263W, strain SAP30, active compounds read low 0.998 | S. cerevisiae deletion strains, locus YMR307W, strain GAS1, active compounds read low 0.905 | S. cerevisiae deletion strains, locus YNL067W, strain RPL9B, active compounds read low 0.994 | S. cerevisiae deletion strains, locus YNL071W, strain lat1, active compounds read low 0.995 | S. cerevisiae deletion strains, locus YNL128W, strain TEP1, active compounds read low 0.993 | S. cerevisiae deletion strains, locus YNL153C, strain GIM3, active compounds read low 1 | S. cerevisiae deletion strains, locus YNL183C, strain NPR1, active compounds read low 0.932 | S. cerevisiae deletion strains, locus YNL209W, strain ssb2, active compounds read low 1.01 | S. cerevisiae deletion strains, locus YNL233W, strain BNI4, active compounds read low 0.997 | S. cerevisiae deletion strains, locus YNL248C, strain rpa49, active compounds read low 1.01 | S. cerevisiae deletion strains, locus YNL250W, strain rad50, active compounds read low 0.975 | S. cerevisiae deletion strains, locus YNL271C, strain bni1, active compounds read low 0.969 | S. cerevisiae deletion strains, locus YNL298W, strain CLA4, active compounds read low 0.965 | S. cerevisiae deletion strains, locus YNL307C, strain MCK1, active compounds read low 0.969 | S. cerevisiae deletion strains, locus YNL322C, strain KRE1 (second series), active compounds read low 1.01 | S. cerevisiae deletion strains, locus YNL322C, strain KRE1, active compounds read low 0.993 | S. cerevisiae deletion strains, locus YNR049C, strain mso1, active compounds read low 1.01 | S. cerevisiae deletion strains, locus YNR052C, strain pop2, active compounds read low 0.979 | S. cerevisiae deletion strains, locus YOL006C, strain TOP1, active compounds read low 0.969 | S. cerevisiae deletion strains, locus YOL012C, strain htz1 0.746 | S. cerevisiae deletion strains, locus YOL147C, strain pex11, active compounds read low 0.973 | S. cerevisiae deletion strains, locus YOR001W, strain rrp6, active compounds read low 1.01 | S. cerevisiae deletion strains, locus YOR061W, strain CKA2, active compounds read low 1 | S. cerevisiae deletion strains, locus YOR069W, strain VPS5, active compounds read low 1.01 | S. cerevisiae deletion strains, locus YOR070C, strain gyp1, active compounds read low 1.01 | S. cerevisiae deletion strains, locus YOR080W, strain dia2, active compounds read low 1.02 | S. cerevisiae deletion strains, locus YOR083W, strain WHI5, active compounds read low 1.01 | S. cerevisiae deletion strains, locus YOR106W, strain vam3, active compounds read low 1.01 | S. cerevisiae deletion strains, locus YOR136W, strain idh2, active compounds read low 0.973 | S. cerevisiae deletion strains, locus YOR144C, strain elg1, active compounds read low 0.96 | S. cerevisiae deletion strains, locus YOR184W, strain ser1, active compounds read low 0.947 | S. cerevisiae deletion strains, locus YOR231W, strain MKK1, active compounds read low 1.02 | S. cerevisiae deletion strains, locus YOR265W, strain rbl2, active compounds read low 1.01 | S. cerevisiae deletion strains, locus YOR270C, strain vph1, active compounds read low 0.961 | S. cerevisiae deletion strains, locus YOR290C, strain snf2, active compounds read low 0.996 | S. cerevisiae deletion strains, locus YOR316C, strain cot1, active compounds read low 0.985 | S. cerevisiae deletion strains, locus YPL051W, strain arl3, active compounds read low 1 | S. cerevisiae deletion strains, locus YPL055C, strain LGE1, active compounds read low 0.995 | S. cerevisiae deletion strains, locus YPL078C, strain atp4, active compounds read low 1.02 | S. cerevisiae deletion strains, locus YPL106C, strain sse1, active compounds read low 0.994 | S. cerevisiae deletion strains, locus YPL240C, strain hsp82, active compounds read low 1.01 | S. cerevisiae deletion strains, locus YPL241C, strain CIN2, active compounds read low 0.975 | S. cerevisiae deletion strains, locus YPL256C, strain CLN2, active compounds read low 1.01 | S. cerevisiae deletion strains, locus YPR119W, strain clb2, active compounds read low 0.993 | S. cerevisiae deletion strains, locus YPR141C, strain kar3, active compounds read low 0.985 | S. cerevisiae deletion strains, locus YPR163C, strain tif3, active compounds read low 0.973 | S. cerevisiae deletion strains, locus YPR167C, strain met16, active compounds read low 0.996 | S. cerevisiae deletion strains, strain wtn01, active compounds read low 0.987 | S. cerevisiae strains, strain wild type, active compounds read low 1

— PubChem BioAssay AID1159580 (chemical genetic matrix, 2015)
